Compound activity as filed in PubChem BioAssay.
AddAB inh = growth inhibition of E. coli expressing H. pylori AddAB, primary screen, AddAB inhibitor project, absorbance | inhibition, % at 11.9 µM | hit rate 0.29% among 330,000 | AID 435030, 2010; in the data active = inhibition above about 12%
E coli growth-1 = E. coli growth inhibition, primary screen, OD600 | Escherichia coli growth, 23 h; stronger effect = lower value | OD600 absorbance (test concentration not listed) | hit rate 0.21% among 330,000 | AID 1053175, 2014;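 active = OD600 absorbance below the run mean of sample wells minus 3.6 SD, in any replicate, cut at about 0.56 in these data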
phage Ecoli inh = growth loss of phage-infected E. coli, primary screen, RecBCD inhibitor project, absorbance, with phage, HTS; inhibition, % at 11.9 µM; hit rate 0.26% among 360,000; AID 651602, 2012; in the data active = inhibition above about 11%
Tat export inh = E. coli Tat export inhibitors, primary screen, MC4100, TorA-mCherry reporter, fluorescence, single point; hit rate 0.036% among 340,000; inhibition, % at 10 µM; AID 488895, 2010;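 active = mean replicate inhibition at least 50% and at least half of replicates individually reaching 50%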;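 note: exported cargo escapes ClpAP degradation while cytoplasmic cargo is degraded and loses fluorescence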
E coli growth-2 = E. coli V3065 growth inhibition, primary screen, counter-screen for AddAB inhibitor project, absorbance, OD600; AID 449728, 2010; 18 h; hit rate 0.27% among 330,000; inhibition, % at 11.9 µM;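 active = inhibition above the campaign's mean inhibition across all tested compounds plus 3 SD, cut at about 9.9% in these data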;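 note: uninfected addAB+ strain grown without phage in ampicillin broth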
AddAB conf = growth loss of phage-infected E. coli expressing H. pylori AddAB, confirmation, AddAB inhibitor project, absorbance, E. coli V3065, T4 phage, triplicate; shares compounds with AddAB inh; hit rate 64% among 880; inhibition, % at 11.9 µM; OD; T4 phage with gene 2 nonsense mutations;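 active = mean inhibition above a set limit taken from the earlier primary screen, cut at about 13% in these data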;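 note: higher means less bacterial growth since AddAB block lets phage replicate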
RecBCD counter = growth loss of RecBCD+ E. coli with mutant T4 phage, counter-screen for AddAB inhibitor project, absorbance, V66 E. coli. shares compounds with AddAB inh. OD growth. inhibition, % at 11.9 µM. hit rate 73% among 880;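 active = mean inhibition above the mean of solvent-only control wells plus 3 SD, cut at about 4% in these data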;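 note: optical density read after an 18 h incubation at 37 °C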
bact viab count = bacterial viability inhibition counter-screen, confirmation, counter-screen for AddAB inhibitor project, absorbance; hit rate 35% among 880; inhibition, % at 11.9 µM; AID 488956, 2010; absorbance (AddAB counterscreen); shares compounds with AddAB inh; in the data active = inhibition above about 25%
Large screens that a line does not name were inactive (follow-up assays come after a bar, where shown). An excerpt weighted towards active compounds, which were near 0.5% of everything screened.

CC(CCN1C(N(C)C)=NCC1C)c1ccccc1 (configuration not stated)	none (no result: AddAB inh, phage Ecoli inh, Tat export inh, E coli growth-2)
O=C(Nc1ccccc1O)c1ccccc1O	AddAB inh 24, E coli growth-1 0.48, E coli growth-2 13 | AddAB conf inactive | RecBCD counter 8.2 | bact viab count inactive
O=C(Nc1ccc(Cl)c(C(F)(F)F)c1)c1ccco1	none
COc1ccc(C2=NS(=O)(=O)N(C)C(C(=O)NCc3ccco3)=C2)cc1OC	none
CC(=O)NN1C(=O)c2ccccc2NC1c1ccc([N+](=O)[O-])o1 (configuration not stated)	AddAB inh 18, E coli growth-2 15 | AddAB conf 79 | RecBCD counter 5.9 | bact viab count 30
COc1ccc(OC)c(-c2c3cc(O)c(=O)cc-3oc3cc(O)c(O)cc23)c1	AddAB inh 14 (no result: E coli growth-1, phage Ecoli inh) | AddAB conf inactive | RecBCD counter inactive | bact viab count inactive
Cc1cn(C2CC(O)C(O)C(CO)O2)c(=O)[nH]c1=O (configuration not stated)	none (no result: AddAB inh, E coli growth-1, Tat export inh, E coli growth-2)
c1ccc(CC2=NCCN2)cc1	Tat export inh inconclusive
O=C(NC(c1ccc(Cl)cc1)c1c(O)ccc2ccccc12)c1ccccc1 (configuration not stated)	AddAB inh 14 | AddAB conf inactive | RecBCD counter inactive | bact viab count inactive
Cc1ccc(NC(=O)c2ccc([N+](=O)[O-])o2)cc1C	AddAB inh 26.7, E coli growth-1 0.471, E coli growth-2 30.5 | AddAB conf 97.6 | RecBCD counter 10.9 | bact viab count 31.3
C=C(C)C(=O)Nc1cccc(C2=NOC3(C2)CC(C(N)=O)N(C(=O)c2ccc(Cl)cc2)C3)c1 (configuration not stated)	none (no result: AddAB inh, phage Ecoli inh, Tat export inh, E coli growth-2)
O=C(O)[C@H](O)[C@@H](O)C(=O)O	AddAB inh 24.7 | AddAB conf inactive | RecBCD counter inactive | bact viab count inactive
COc1ccc(C2=CC(=O)C[C@H](c3ccc(Cl)cc3)C2)cc1	none (no result: E coli growth-1)
CCN1C(=O)C2C(c3ccc(-c4ccc(C(C)=O)cc4)cc3)N[C@@](Cc3ccccc3)(C(=O)OC)C2C1=O (some centres not stated)	none (no result: AddAB inh, phage Ecoli inh, Tat export inh, E coli growth-2)
Cc1cccc(N(C)S(=O)(=O)c2cccc3nsnc23)c1	AddAB inh 14.3 | AddAB conf inactive | RecBCD counter inactive | bact viab count inactive
O=[N+]([O-])c1ccc(Nc2ccccc2)c2nonc12	none (no result: E coli growth-1)
c1ccc(C2(CN3CCNCC3CC3CCCCC3)CC2)cc1 (configuration not stated)	none (no result: AddAB inh, phage Ecoli inh, Tat export inh, E coli growth-2)
O=C(COc1ccc(Cl)cc1[N+](=O)[O-])NC1CCCCC1	AddAB inh 35.5, E coli growth-2 20.3 | AddAB conf inactive | RecBCD counter inactive | bact viab count inactive
CCCNC(=O)c1ccc2c(=O)c(O)c(-c3ccc(F)cc3)[nH]c2c1	AddAB inh 18, E coli growth-2 15 (no result: phage Ecoli inh) | AddAB conf inactive | RecBCD counter 13 | bact viab count inactive
Cc1cc(C)nc(SCc2ccc(C(=O)N/N=C/c3cccc(O)c3O)cc2)n1	AddAB inh 12 (no result: E coli growth-1) | AddAB conf inactive | RecBCD counter 5.0 | bact viab count inactive
COc1ccc(/C=N/NC(=S)SC)cc1OC	AddAB inh 18, E coli growth-2 13 (no result: E coli growth-1) | AddAB conf 44 | RecBCD counter 12 | bact viab count 30
CCCC(CNC(CNC)C(C)CC)NCC1CCC(C(C)(C)C)CC1 (configuration not stated)	none (no result: AddAB inh, phage Ecoli inh, Tat export inh, E coli growth-2)
CC(=O)c1cc(Cl)ccc1OCC(=O)NC1CCCC1	none (no result: AddAB inh, E coli growth-2)
O=C(Nc1ccc2[nH]c(=O)[nH]c2c1)c1ccc([N+](=O)[O-])o1	AddAB inh 18.2, E coli growth-2 19.3 | AddAB conf 57.1 | RecBCD counter 9.0 | bact viab count inactive
